Measurements taken from PubChem BioAssay (NCATS).
Records with an inconclusive call do not appear. Activity calls are given as the source filed them. Calls follow the shape of the dose curve; as a rule, active = well fitted curve in the direction sought with a large enough effect in the repeat runs; inconclusive = weak or mixed curves; inactive = no such curve, though single readings can be large; an effect the other way counts as inactive or inconclusive.

Key:
[1] = molecular target: Cytochrome P450 2D6 (Homo sapiens) (UniProt P10635); assay: Cytochrome P450 family 2 subfamily D member 6 (CYP2D6) small molecule antagonists: luciferase biochemical (cell-free) qHTS assay (AID 1645840); settings: P450-Glo CYP2D6 enzyme, luciferin luminescence, 1 h; series mostly up to 57.4 µM
Cytochrome P450 2D6 (Homo sapiens), sequence (P10635 whole entry, looked up): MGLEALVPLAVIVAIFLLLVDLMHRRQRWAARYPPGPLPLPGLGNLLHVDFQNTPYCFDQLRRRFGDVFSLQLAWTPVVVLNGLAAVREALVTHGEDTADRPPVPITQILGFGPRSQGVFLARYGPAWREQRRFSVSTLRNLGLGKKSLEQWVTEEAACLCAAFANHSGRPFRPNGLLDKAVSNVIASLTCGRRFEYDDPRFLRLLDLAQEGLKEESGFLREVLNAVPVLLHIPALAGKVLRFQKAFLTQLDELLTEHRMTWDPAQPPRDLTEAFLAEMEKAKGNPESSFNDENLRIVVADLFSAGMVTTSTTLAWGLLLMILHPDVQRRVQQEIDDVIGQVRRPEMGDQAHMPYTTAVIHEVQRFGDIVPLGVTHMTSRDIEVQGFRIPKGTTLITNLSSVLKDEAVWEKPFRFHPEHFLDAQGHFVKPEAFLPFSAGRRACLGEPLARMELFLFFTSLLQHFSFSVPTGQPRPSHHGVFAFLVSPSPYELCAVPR
In short: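 P450-Glo CYP2D6 system: proluciferin substrate converted by enzyme to luciferin, read by luminescence proportional to activity. Enzyme-substrate mix with compound 10 min at room temperature, then NADPH regeneration 1 h before detection reagent.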

[2] = molecular target: Cytochrome P450 2C9 (Homo sapiens) (UniProt P11712); assay: Cytochrome P450 family 2 subfamily C member 9 (CYP2C9) small molecule antagonists: luciferase biochemical (cell-free) qHTS assay (AID 1645842); settings: P450-Glo CYP2C9 enzyme assay, luciferin luminescence; series mostly up to 57.4 µM
Cytochrome P450 2C9 (Homo sapiens), sequence (P11712 whole entry, looked up): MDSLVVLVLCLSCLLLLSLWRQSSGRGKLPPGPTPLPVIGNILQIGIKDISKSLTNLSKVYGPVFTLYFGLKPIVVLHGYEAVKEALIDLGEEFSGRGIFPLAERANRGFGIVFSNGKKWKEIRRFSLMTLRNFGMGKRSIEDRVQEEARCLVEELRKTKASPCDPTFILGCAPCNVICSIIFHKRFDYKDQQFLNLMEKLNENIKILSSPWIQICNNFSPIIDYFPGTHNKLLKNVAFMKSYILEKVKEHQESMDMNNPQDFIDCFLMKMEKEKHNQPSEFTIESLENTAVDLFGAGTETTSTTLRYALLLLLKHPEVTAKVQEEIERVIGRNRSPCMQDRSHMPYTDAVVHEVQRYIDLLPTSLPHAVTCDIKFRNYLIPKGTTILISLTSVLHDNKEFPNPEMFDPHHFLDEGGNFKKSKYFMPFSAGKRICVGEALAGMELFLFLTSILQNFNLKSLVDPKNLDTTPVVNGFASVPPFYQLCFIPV
In short: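 P450-Glo CYP2C9 system: proluciferin substrate with enzyme in mix containing 0.4% BSA, 10 min at room temperature, then NADPH regeneration solution added and incubated 1 h at 37C. Detection reagent stopped reaction; luminescence read after 20 min as RLU.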
Also: nearly all actives have a fitted effect of over 55% in size.
Potency is read from the fitted curve at half-maximal effect.

| Structure (SMILES) | Potency [1] | Potency [2] |
| --- | --- | --- |
| CCOC(=O)N1CCc2c(sc3c2c(=O)n(Cc2ccccc2)c(=O)n3CC(=O)Nc2cccc(C)c2)C1 | 1.51 µM (active) | 4.25 µM (active) |
| Cc1ccc(CSC2=Nc3ccccc3C3=NC(CC(=O)NCc4cccs4)C(=O)N23)cc1 (stereo unspecified) | 6.74 µM (active) | 0.379 µM (active) |
| Cc1c(Cl)cccc1NC(=O)Cn1cc(C(=O)C2CCCCC2)c2ccccc21 | 5.35 µM (active) | 2.13 µM (active) |
| NS(=O)(=O)c1ccc(Cc2c(-c3cccc(-c4ccccc4)c3)nn(-c3nc(C(=O)O)cs3)c2C2CC2)cc1 | 21.3 µM (active) | 23.9 µM (active) |
| CN1C(=O)NC(Cc2c[nH]c3c(Cl)cccc23)C1=O (stereo unspecified) | inactive | 13.5 µM (active) |
| Cc1cccc(NC(c2cccc(Cl)c2)c2ccc3cccnc3c2O)n1 (stereo unspecified) | inactive | 28.2 µM (active) |
| COc1ccc(CNC(=O)Nc2ccc3c(c2)N(C)C(=O)c2ccccc2S3)cc1OC | 9.52 µM (active) | inactive |
| N#C/C(=C/c1ccccc1Cl)c1nc2ccccc2c(=O)[nH]1 | inactive | 3.38 µM (active) |
| CCc1ccc(-n2c(SCc3ccccc3F)nc3[nH]ncc3c2=O)cc1 | 12 µM (active) | 4.77 µM (active) |
| COCCOc1nc(N)c2[nH]c(=O)n(Cc3ccc(C(=O)O)cc3)c2n1 | inactive | inactive |
| COc1ccc(CCNc2nc(SCc3ccccc3Cl)nc3ccccc23)cc1OC | 0.756 µM (active) | 0.19 µM (active) |
| O=C(NC1CCCCC1)c1ccc(CSc2nc3cccnc3n2Cc2ccccc2F)cc1 | 9.52 µM (active) | 0.338 µM (active) |
| COc1ccc(CNC(=O)C2CCCN(c3nnc(C)c4c(C)n(-c5ccc(C)cc5)nc34)C2)cc1 (stereo unspecified) | 19 µM (active) | 2.68 µM (active) |
| CC1=C(C(=O)Nc2cccc(C(N)=O)c2)C(c2ccccc2Cl)N=C(Nc2nc3ccccc3o2)N1 (stereo unspecified) | 8.49 µM (active) | 0.19 µM (active) |
| Cc1oc(-c2cccc(Cl)c2)nc1Cn1c(SCc2ccccc2F)nc2ccncc21 | 4.77 µM (active) | 7.56 µM (active) |
| Cc1cccc(NC(c2ccccc2C)c2ccc3ccc(C)nc3c2O)n1 (stereo unspecified) | inactive | 6.74 µM (active) |
| COc1ccc(CC2c3cc(OC)c(OC)cc3CCN2CCC(=O)OCCCCCOC(=O)CCN2CCc3cc(OC)c(OC)cc3C2Cc2ccc(OC)c(OC)c2)cc1OC (stereo unspecified) | inactive | 21.3 µM (active) |
| Cc1ccc(Cn2c(SCc3ccc(C(=O)N4CCCCCC4)cc3)nc3ccncc32)cc1 | 7.56 µM (active) | inactive |
| CCc1ccc(OCCn2c(C3CC(=O)N(Cc4ccc(F)cc4)C3)nc3ccccc32)cc1 (stereo unspecified) | 3.01 µM (active) | inactive |
| COc1cccc(-c2oc3ccc(C)cc3c(=O)c2O)c1 | 7.56 µM (active) | 7.56 µM (active) |
| O=C(CC1N=C2c3ccccc3N=C(SCc3ccc(Cl)cc3)N2C1=O)NCCc1ccccc1 (stereo unspecified) | 2.13 µM (active) | 1.9 µM (active) |

| Structure (SMILES) | Potency [1] | Potency [2] |
| --- | --- | --- |
| COc1ccccc1Cn1cc(C(=O)c2ccc(Cl)cc2)c(=O)c2cc3c(cc21)OCCO3 | 2.68 µM (active) | 2.68 µM (active) |
| Cc1ccc(C2=CC(c3ccccc3F)n3c(nc4ccccc43)N2)cc1C (stereo unspecified) | 10.7 µM (active) | 6.01 µM (active) |
| Cc1ccc(CSc2nc3ccncc3n2Cc2nc(-c3ccccc3C)oc2C)cc1 | 2.39 µM (active) | 7.56 µM (active) |
| Cc1nnc(N2CCC(C(=O)NCCc3ccccc3Cl)CC2)c2nn(-c3ccccc3)c(C)c12 | 2.13 µM (active) | 1.9 µM (active) |
| CCOc1ccc(C(NC(=O)c2cc(OC)c(OC)c(OC)c2)c2cc(Cl)c3cccnc3c2O)cc1 (stereo unspecified) | inactive | 30.1 µM (active) |
| Cc1ccc2nc(-c3ccccn3)c(Nc3ccccc3C)n2c1 | 21.3 µM (active) | 1.9 µM (active) |
| CCOC(=O)c1ccc(NC(=O)CSc2cc(-c3ccccc3)nc(C)n2)cc1 | inactive | 0.952 µM (active) |
| COc1ccc(Cn2c(CCC(=O)Nc3ccc(C)c(C)c3)nc3cccnc32)cc1 | inactive | 7.56 µM (active) |
| CC1(C)CC1C(=O)NC(=CCCCCSCC(N)C(=O)O)C(=O)O (stereo unspecified) | inactive | inactive |
| CC1(C#N)CCN(c2c(C(=O)N3CCC(C(=O)C4CC4)CC3)cnc3c(F)cc(F)cc23)CC1 | 16.9 µM (active) | 9.52 µM (active) |
| NC(=O)c1ccc(Cc2c(-c3cccc(-c4ccccc4)c3)[nH]n(-c3nc(C(=O)O)cs3)c2=O)cc1 | 23.9 µM (active) | 26.8 µM (active) |
| C=Cc1ccc(Cn2c(SCC(=O)N3CCN(c4ccc(F)cc4)CC3)nc3ccccc32)cc1 | inactive | 3.38 µM (active) |
| O=C(CSc1nc(-c2ccc(F)cc2)[nH]c1-c1ccc(F)cc1)Nc1ccc2c(c1)OCO2 | 2.13 µM (active) | 0.849 µM (active) |
| CCCNC(=O)C1CCC(Cn2c(=O)c3sccc3n(CC(=O)NCc3ccccc3)c2=O)CC1 (stereo unspecified) | inactive | 6.01 µM (active) |
| CC1(C#N)CCN(c2c(C(=O)N3CCN(C(=O)C4CC4)CC3)cnc3ccc(Cl)cc23)CC1 | inactive | 16.9 µM (active) |
| CC(C)c1ccc(-n2ncc3c(=O)n(CC(=O)Nc4cc(F)ccc4Cl)cnc32)cc1 | inactive | 3.79 µM (active) |
| COc1ccc(-n2ccn(CC(=O)Nc3ccc(C)c(C)c3)c(=O)c2=O)cc1OC | inactive | inactive |
| Cc1ccc(C2=Nc3ccccc3N(CC(=O)Nc3ccccc3F)C(=O)C2)cc1C | 2.39 µM (active) | inactive |
| COC(=O)C1=C(c2ccccc2)c2ccccc2S(=O)(=O)N1CC(=O)Nc1ccccc1Cl | 3.79 µM (active) | 4.77 µM (active) |
| NC(=O)C(c1ccccc1)(c1ccccc1)[C@H]1CCN(CCc2ccc3c(c2)CCO3)C1 | 0.0425 µM (active) | 8.49 µM (active) |
| Cc1ccc(S(=O)(=O)N[C@@H]2CCCC[C@H]2O)cc1 | inactive | inactive |

| Structure (SMILES) | Potency [1] | Potency [2] |
| --- | --- | --- |
| CCOc1ccccc1CNC(=O)C1CCN(S(=O)(=O)c2c(C)noc2/C=C/c2ccccc2F)CC1 | inactive | 0.151 µM (active) |
| CCCCCCCCCCCCCCCC(=O)OC[C@H](O)[C@H]1OC(=O)C(=O)C1O (stereo partly specified) | inactive | 26.8 µM (active) |
| Cc1ccc(-n2c(SCc3cccc(F)c3)nc3[nH]ncc3c2=O)cc1C | 8.49 µM (active) | 1.51 µM (active) |
| COc1ccc(CN(C2CCCCC2)[S+](C)(=O)[O-])cc1OC | inactive | 6.74 µM (active) |
| Cc1ccc(S(=O)(=O)N2CCc3cc(C(=O)Nc4ccc(C(F)(F)F)cc4)ccc32)cc1 | inactive | 1.51 µM (active) |
| COCCCNC(=O)C(=O)Nc1c2c(nn1-c1cccc(Cl)c1)CSC2 | inactive | 8.49 µM (active) |
| O=C(Cn1c(=O)n(-c2ccc(Cl)cc2)c(=O)c2oc3ccccc3c21)Nc1ccccc1 | 0.849 µM (active) | 4.77 µM (active) |
| O=C(CSc1nnc(-c2cccc(F)c2)c(-c2cccc(F)c2)n1)NC1CCCCC1 | inactive | 1.51 µM (active) |
| Cc1cccc2nc(-c3ccccn3)c(Nc3ccc(F)cc3)n12 | 10.7 µM (active) | 1.2 µM (active) |
| Cc1ccc([S+](=O)([O-])NC2(c3ccccc3)CCCCC2)cc1 | inactive | 2.68 µM (active) |
| C[C@H]1[C@@H](OC(=O)CCC(=O)O)O[C@@H]2O[C@]3(C)CC[C@H]4[C@H](C)CC[C@@H]1[C@@]24OO3 | inactive | inactive |
| CCOc1ccc(CCNC(=O)C2CCCN(c3nnc(C)c4c(C)n(-c5ccccc5)nc34)C2)cc1 (stereo unspecified) | 4.77 µM (active) | 3.01 µM (active) |
| COc1cc(C(=O)NC(c2ccccc2Cl)c2cc(Cl)c3cccnc3c2O)cc(OC)c1OC (stereo unspecified) | inactive | 15.1 µM (active) |
| CC1=C(C(=O)NCc2cncn2C)C(c2ccccc2Cl)N=C(Nc2nc3ccccc3o2)N1 (stereo unspecified) | 9.52 µM (active) | 7.56 µM (active) |
| COc1ccc(CNC(=O)C(=O)Nc2c3c(nn2-c2ccccc2)CSC3)cc1 | inactive | 3.38 µM (active) |
| Cc1cccc(Cn2c(SCc3ccc(C(=O)N4CCC(C)CC4)cc3)nc3ccncc32)c1 | 4.77 µM (active) | 4.77 µM (active) |
| CCOC(=O)c1cc(S(=O)(=O)N2CCN(c3cc(Cl)ccc3C)CC2)[nH]n1 | 26.8 µM (active) | 1.2 µM (active) |
| COc1cc(C(c2c(C)[nH][nH]c2=O)c2c(C)[nH][nH]c2=O)ccc1OC(=O)c1cccc(C)c1 | inactive | 12 µM (active) |
| CCN(CC)S(=O)(=O)c1ccc2c(c1)nc(CN(C)C(=O)Nc1cccc(Cl)c1)n2C | 26.8 µM (active) | 0.849 µM (active) |
| COc1ccc(-c2nc(SCC(=O)Nc3ccc4c(c3)OCO4)c(-c3ccc(OC)cc3)[nH]2)cc1 | 5.35 µM (active) | 0.849 µM (active) |
| CCn1cc(/C=C(\NC(=O)c2ccc(C)cc2)C(=O)NCCCn2ccnc2)c2ccccc21 | 0.169 µM (active) | 1.34 µM (active) |
